GLS inhibitor – qHTS for Inhibitors of Glutaminase (GLS); Glutaminase kidney isoform, mitochondrial (Homo sapiens), O94925; GLS enzymatic activity, qHTS titration; Potency, µM (series often up to 45.5 µM), for the others: at the top dose activity change, negative = inhibition, actives largely listed as inhibitors; hit rate 0.21% among 410,000; AID 624170, 2012; also: % is scaled to controls: 0 for no effect and ±100 for the full control effect
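Assay buffer: 45 mM KH2PO4 pH 8.2, 0.02% Tween-20. hKGA acts on L-glutamine (1 mM solution added); product glutamate is reported by an oxidase/peroxidase Amplex Red coupling, with fluorescence taken at baseline and 30 min.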
JMJD2A Tudor – qHTS Assay for Inhibitors of JMJD2A-Tudor Domain | AlphaScreen JMJD2A-Tudor / H3K4me3 peptide binding | Potency, µM (titrated, usually from 114 µM), inactives show at the top dose activity change, negative = inhibition, actives largely listed as inhibitors | Lysine-specific demethylase 4A (Homo sapiens), O75164 | hit rate 4.4% among 390,000; also: % is scaled to controls: 0 for no effect and ±100 for the full control effect; nearly all actives have a fitted effect of over 50% in size
HP1b chromo inh – HTS for Inhibitors of HP1-beta Chromodomain Interactions with Methylated Histone Tails | Chromobox protein homolog 1 (Homo sapiens), P83916 | AlphaScreen HP1-beta / biotin-H3K9me3 peptide binding | Potency, µM (highest dose often 114 µM), without a hit: top-dose activity change, negative = inhibition, usual class: inhibitors | hit rate 0.56% among 390,000; also: nearly all actives have a fitted effect of over 70% in size
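Compound inhibition of the preformed complex between 50 nM HP1-beta and 50 nM biotinylated H3K9me3 peptide was read by AlphaScreen. Buffer was PBS pH 7.4 with 0.01% Tween-20. Incubations ran 30 min at room temperature, with 10 ug/mL donor/acceptor beads.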
BAZ2B inh – qHTS Assay for Inhibitors of BAZ2B; Bromodomain adjacent to zinc finger domain protein 2B (Homo sapiens), Q9UIF8; AlphaScreen BAZ2B-H3K14Ac peptide displacement; Potency, µM (doses to about 114 µM), for inactives: top-dose activity change, negative = inhibition, actives largely listed as inhibitors; hit rate 4.4% among 360,000; also: % is scaled to controls: 0 for no effect and ±100 for the full control effect; nearly all actives have a fitted effect of over 60% in size
Target sequence (Q9UIF8 whole entry, looked up, the tested form may be a part): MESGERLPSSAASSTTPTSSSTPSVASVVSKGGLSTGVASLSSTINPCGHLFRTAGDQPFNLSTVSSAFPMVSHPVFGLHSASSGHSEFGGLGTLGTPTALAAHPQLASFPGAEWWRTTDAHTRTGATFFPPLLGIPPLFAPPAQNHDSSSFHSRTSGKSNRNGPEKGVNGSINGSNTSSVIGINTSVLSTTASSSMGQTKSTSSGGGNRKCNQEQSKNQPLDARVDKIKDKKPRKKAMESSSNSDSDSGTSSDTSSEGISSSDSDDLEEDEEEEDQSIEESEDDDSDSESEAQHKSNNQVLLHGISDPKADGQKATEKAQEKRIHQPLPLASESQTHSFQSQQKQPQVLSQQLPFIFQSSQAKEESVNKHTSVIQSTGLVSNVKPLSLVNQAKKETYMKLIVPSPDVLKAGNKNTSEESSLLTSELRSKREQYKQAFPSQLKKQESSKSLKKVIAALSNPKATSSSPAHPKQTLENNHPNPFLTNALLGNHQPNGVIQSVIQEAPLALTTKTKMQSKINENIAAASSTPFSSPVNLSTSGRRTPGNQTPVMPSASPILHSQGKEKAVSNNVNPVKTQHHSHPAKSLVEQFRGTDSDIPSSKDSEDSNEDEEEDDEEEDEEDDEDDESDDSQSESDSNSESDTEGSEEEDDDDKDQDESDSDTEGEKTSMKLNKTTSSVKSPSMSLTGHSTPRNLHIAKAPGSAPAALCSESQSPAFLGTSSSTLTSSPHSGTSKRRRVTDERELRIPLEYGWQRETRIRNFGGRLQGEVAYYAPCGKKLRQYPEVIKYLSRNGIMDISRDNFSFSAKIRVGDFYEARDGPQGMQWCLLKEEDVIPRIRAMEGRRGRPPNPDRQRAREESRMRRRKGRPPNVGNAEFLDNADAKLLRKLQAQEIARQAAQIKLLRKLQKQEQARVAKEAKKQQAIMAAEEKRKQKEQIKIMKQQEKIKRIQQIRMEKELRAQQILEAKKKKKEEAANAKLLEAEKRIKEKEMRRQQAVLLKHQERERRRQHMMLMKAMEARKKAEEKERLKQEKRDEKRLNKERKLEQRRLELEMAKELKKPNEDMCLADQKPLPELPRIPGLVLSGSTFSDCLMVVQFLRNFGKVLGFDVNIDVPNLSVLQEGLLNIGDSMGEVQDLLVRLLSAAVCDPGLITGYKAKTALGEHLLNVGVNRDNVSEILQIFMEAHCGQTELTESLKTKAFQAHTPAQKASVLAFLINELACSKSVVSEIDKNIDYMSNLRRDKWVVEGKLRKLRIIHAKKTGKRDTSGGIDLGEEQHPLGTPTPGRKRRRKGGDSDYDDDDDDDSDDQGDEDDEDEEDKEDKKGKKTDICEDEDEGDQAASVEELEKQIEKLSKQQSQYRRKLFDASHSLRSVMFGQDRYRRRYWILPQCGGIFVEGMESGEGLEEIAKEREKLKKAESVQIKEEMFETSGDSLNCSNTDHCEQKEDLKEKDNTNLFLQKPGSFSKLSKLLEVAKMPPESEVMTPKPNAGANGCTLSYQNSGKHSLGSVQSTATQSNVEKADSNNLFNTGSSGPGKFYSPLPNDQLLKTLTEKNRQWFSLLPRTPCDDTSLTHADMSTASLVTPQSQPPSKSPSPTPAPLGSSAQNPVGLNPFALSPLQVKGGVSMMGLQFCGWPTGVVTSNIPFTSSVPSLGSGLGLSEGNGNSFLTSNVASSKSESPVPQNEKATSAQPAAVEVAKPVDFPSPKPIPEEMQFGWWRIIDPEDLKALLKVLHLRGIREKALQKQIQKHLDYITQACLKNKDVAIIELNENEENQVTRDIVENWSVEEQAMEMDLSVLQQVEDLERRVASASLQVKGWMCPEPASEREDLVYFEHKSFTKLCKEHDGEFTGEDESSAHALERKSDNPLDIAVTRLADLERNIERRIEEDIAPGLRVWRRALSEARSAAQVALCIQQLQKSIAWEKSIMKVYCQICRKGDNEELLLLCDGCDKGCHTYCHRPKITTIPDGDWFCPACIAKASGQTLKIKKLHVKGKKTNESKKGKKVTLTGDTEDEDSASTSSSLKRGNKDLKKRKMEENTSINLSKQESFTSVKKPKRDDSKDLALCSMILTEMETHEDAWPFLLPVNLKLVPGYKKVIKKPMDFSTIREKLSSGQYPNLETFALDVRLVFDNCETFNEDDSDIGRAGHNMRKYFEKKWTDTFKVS
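Complex of BAZ2B and biotin-H3K14Ac (50 nM apiece) forms over 30 min at RT, then faces library compounds up to 110 uM for another 30 min; AlphaScreen beads added, 20 min dark incubation, luminescence read.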
L3MBTL1 block – qHTS Assay for the Inhibitors of L3MBTL1 | Lethal(3)malignant brain tumor-like protein 1 (Homo sapiens), Q9Y468 | AlphaScreen L3MBTL1–H3K9me1 peptide binding | Potency, µM (top dose mostly 57.1 µM), for inactives: top-dose activity, negative = inhibition, actives largely listed as inhibitors | hit rate 0.66% among 230,000 | AID 485360, 2010; also: % is scaled to controls: 0 for no effect and ±100 for the full control effect; nearly all actives have a fitted effect of over 60% in size
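Displacement of a biotinylated histone H3(1-15) peptide monomethylated at Lys9 (75 nM) from L3MBTL1 (50 nM) was measured by AlphaScreen after a 30 min room-temperature compound incubation; cefsulodin titration served as intraplate control.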
G9a inh – qHTS Assay for Inhibitors of Histone Lysine Methyltransferase G9a; Histone-lysine N-methyltransferase EHMT2 (Homo sapiens), Q96KQ7; G9a H3K9 monomethylation, AlphaScreen, 2 h; Potency, µM (doses to about 102 µM), for the others: top-dose activity, negative = inhibition, actives largely listed as inhibitors; hit rate 8.8% among 350,000; AID 504332, 2011; also: % is scaled to controls: 0 for no effect and ±100 for the full control effect; nearly all actives have a fitted effect of over 75% in size
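AlphaScreen read-out: biotin-H3K9 peptide (500 nM) methylation by 20 nM enzyme with 20 uM SAM, 2 h at room temperature after 15 min compound preincubation; anti-monomethyl H3K9 antibody plus donor/acceptor beads, 10 min dark.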
* hit, by the source's call; ? = inconclusive; / = no result given; [ ] = dose if it differs, or a comment. Sampled rows, rich in hits. Any-hit rate of the full collection: about 10%. Calls follow the shape of the dose curve; as a rule, active = well fitted curve in the direction sought with a large enough effect; inconclusive = small, poorly fitted or top-dose-only effect, or another doubt; inactive = no such curve, though single readings can be large; an effect the other way counts as inactive or inconclusive. Potency is read from the fitted curve at half-maximal effect.

SMILES	GLS inhibitor	JMJD2A Tudor	HP1b chromo inh	BAZ2B inh	L3MBTL1 block	G9a inh
COCC1CCCN(C(=O)c2ccc(OC3CCN(Cc4ccccn4)CC3)cc2)C1 (stereo not given)	4%	28µM*	17%	-16%	-4%	9%
Cc1cc(-n2c(C)cc(C(=O)CCl)c2C)no1	-8%	-22%	42%	/	-6%	50µM*
COc1ccc(N(C(=O)/C=C\C(=O)Nc2ccc(C)cc2)C(C(=O)NCc2ccco2)c2ccc(C)cc2)cc1 (stereo not given)	-4%	?	8%	-20%	/	14µM*
NCCS	-4%	-12%	?	4%	13%	14µM*
Cc1cs/c(=N\N=C\c2cccc([N+](=O)[O-])c2)n1Cc1ccco1	9%	-11%	11%	6%	-11%	-4%[59 µM]
CCc1nn2c(=O)c(S(=O)(=O)Nc3ccc(C)c(C)c3)c(C)nc2s1	9%	-13%	4%	?	/	?
O=[N+]([O-])c1ccccc1/C=C/C=N/Nc1nc(N2CCCCC2)nc(N2CCCCC2)n1	5%	?	?	?	-13%	40µM*
O=S(=O)(c1ccc2ncsc2c1)N1CCN(c2nc(-c3cccs3)nc3ccccc23)CC1	/	-22%	6%	/	/	/
Cc1c(C(=O)NCC(c2ccco2)N(C)C)oc2c(Cl)cccc12 (stereo not given)	4%	?	?	50µM*	-1%	50µM*
Cc1c(C(=O)Nc2ccc(F)cc2F)oc2ccc3c(c12)C(=O)CC(C)(C)O3	-15%	-15%	18%	?	/	-33%[59 µM]
Cc1cc(C(=O)OCC(=O)NC(C)C)c2ccccc2n1	?	-27%[11.4 µM]	-8%	-20%	/	-2%
CCOc1ccc(CNC(=O)c2ccc(NC(=O)N3CCSc4ncccc43)cc2)cc1OC	0%	-1%	34%	-18%	/	-9%[59 µM]
Cc1ccc(NC(=S)N(C)N)cc1Cl	-2%	3%	59%	?	3%	32µM*
Cc1ccccc1-n1nnnc1SC(C)C(=O)Nc1ccc(N2CCN(C)CC2)cc1 (stereo not given)	35%	?	-1%	?	/	-8%[12.7 µM]
Fc1ccc(Nc2ncncc2-c2ccccc2C(F)(F)F)cc1	/	/	/	/	/	-21%[0.501 µM]
Cc1nc(-n2nc(C)c(Cc3ccc(Cl)cc3)c2C)sc1C(=O)N1CCC(C)CC1	4%	-10%	31%	-3%	/	-4%[59 µM]
CCN1CCN(CCOc2cccc(Oc3ccccc3)c2)CC1	2%	4.5µM*	?	20µM*	-6%	22µM*
COc1ccc(-c2ccc(C(=O)O)o2)c([N+](=O)[O-])c1	-4%	-6%	17%	?	-8%	56µM*
COc1cccc(-n2c(SCC(=O)Nc3cccc(C)c3)nc3c([nH]c4ccccc43)c2=O)c1	3%	-13%	20%[57 µM]	-3%	/	6%[59 µM]
CCOC(=O)N1CCC(N2Cc3cccc(C(=O)Nc4ccc(N(CC)CC)cc4C)c3C2=O)CC1	24%	25µM*	?	14µM*	/	10µM*
Cc1ncc(C[n+]2csc(CCOC(=O)CC3C4CC5CC(C4)CC3C5)c2C)c(N)n1 (stereo not given)	11%	-8%[57.1 µM]	73%	-29%	1%	50µM*
Cc1cc(C)c2nc3s/c(=C/c4ccccc4)c(=O)n3c2c1	/	/	/	3%	/	1.3µM*
O=C(NC(=S)Nc1cccnc1Cl)c1ccc(F)cc1	-14%	3%	15%	4%	/	?
CN(C)c1ccc(CNC(=O)c2cc(S(=O)(=O)N3CCOCC3)cn2C)cc1	-2%	-17%	9%	-9%	-3%	40µM*
COC1CCN(C(=O)c2ccc3oc(Cc4ccc(Cl)cc4)nc3c2)CC1	-13%	-7%	42%	-11%	/	19%
SMILES	GLS inhibitor	JMJD2A Tudor	HP1b chromo inh	BAZ2B inh	L3MBTL1 block	G9a inh
CC1CCN(C2=C(NS(=O)(=O)c3ccc(Br)cc3)C(=O)c3ccccc3C2=O)CC1	20%	8.9µM*	6.3µM*	4.5µM*	/	8.9µM*
COC(=O)c1ccc(-c2n[nH]c(=O)c3ccccc23)cc1	-8%	-13%	37%	11%	2%	8%[59 µM]
CCCN(CCC)CCCNC(=S)Nc1ccc2nc(N3CCCC3)cc(C)c2c1	16%	?	9%	5%	/	40µM*
COCCc1ccc(OC[C@H](O)CNC(C)C)cc1	-3%	/	/	/	/	-8%[12.7 µM]
COc1ccc2[nH]c3c(=O)n4c(nc3c2c1)SCC4	0%	-22%	28%	8%	/	-24%
COc1ccc(Cl)cc1NC(=O)N1CCN(S(=O)(=O)c2ccc3c(ccn3C)c2)CC1	-7%	-35%	0%[57 µM]	-13%	/	2%[59 µM]
COC(=O)CCc1c(C)[nH]c(C(=O)OCc2ccccc2)c1C	10%	?	-38%	50µM*	-11%	?
CC(=O)OCC(NC(=O)C1CCCN1C(=O)OC(C)(C)C)C1OC(n2cc(F)c(=O)[nH]c2=O)C(OC(C)=O)C1OC(C)=O (stereo not given)	/	-19%	20%	/	/	/
C#CCOCCOCCOCCNc1nc(N2CCN(C(=O)[C@H]([C@@H](C)CC)n3cc([C@@H](N)CO)nn3)CC2)nc(N2CCN(C(=O)[C@H]([C@@H](C)CC)n3cc([C@@H](N)Cc4ccc(O)cc4)nn3)CC2)n1	22%	50µM*	2%	28µM*	-23%	-4%[12.7 µM]
O=C(c1ccccc1F)N1CCN(C(=O)C2CC2)CC1	7%	-8%	9%	-31%	/	8%
CC(=O)c1sc(NC(=O)c2c(-c3ccccc3)c(-c3ccccc3)nn(C)c2=O)nc1C	11%	-12%	35%	2%	/	-4%[59 µM]
CCOC(=O)c1c(-c2ccc(C)o2)csc1NC(=O)CSc1nnc(C)s1	3%	-32%	-2%	-7%	-1%	?
CCn1c(CNC(=O)c2cccs2)n[nH]c1=S	4%	8.9µM*	?	9%	-10%	?
CCn1c(-c2csc3c2CCCC3)n[nH]c1=S	-14%	10µM*	-22%	-7%	-7%	7.9µM*
O=C(NCc1cccnc1)c1ccc2c(=O)n(CCCN3CCCC3=O)c(=S)[nH]c2c1	/	?	54%	?	0%	40µM*
COc1ccc(C(=O)Nc2ccc(NC(=O)c3cccc(OC)c3)cn2)cc1	-5%	-5%	50%	-4%	/	-2%
CCOC(=O)C1=C(Cc2ccc(F)cc2)C(=O)c2ccccc2C1=O	10%	20µM*	?	40µM*	/	8.9µM*
Cc1ccc(C(=O)NNC(=S)Nc2cccc3ccccc23)s1	31%	-14%	-18%	3%	-5%	35µM*
O=C(CNC(=O)C(c1ccccc1)c1ccccc1)OCC(=O)c1ccc2ccccc2c1	/	-9%[57.1 µM]	17%[57 µM]	/	/	/

High-throughput results (PubChem)
